According to PubChem BioAssay AID463082 (The Scripps Research Institute Molecular Screening Center, 2010):
The campaign covered roughly 330,000 compounds. About 4,900 (1.5%) were called active.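 How the source made its calls: active means inhibition above the mean inhibition across the screen plus 3 SD (cut at about 25% in these data); inactive means the rest.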 What follows is part of a selection rich in actives, with near analogues and random picks from the rest.

These compounds were tested against Platelet-activating factor acetylhydrolase (Homo sapiens) (UniProt Q13093) (assay: pPAFAH enzyme inhibitors, primary screen, biochemical, fluorescence polarization, human (AID 463082;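 further: inhibitors block binding of the rhodamine activity-based probe so polarization drops; 0% = enzyme with DMSO and 100% = wells lacking pPAFAH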)). Settings: recombinant pPAFAH, FP-rhodamine probe fluorescence polarization; at 3.39 µM; stronger effect = higher value.
Chain of Platelet-activating factor acetylhydrolase (Homo sapiens) (Q13093 whole entry, looked up): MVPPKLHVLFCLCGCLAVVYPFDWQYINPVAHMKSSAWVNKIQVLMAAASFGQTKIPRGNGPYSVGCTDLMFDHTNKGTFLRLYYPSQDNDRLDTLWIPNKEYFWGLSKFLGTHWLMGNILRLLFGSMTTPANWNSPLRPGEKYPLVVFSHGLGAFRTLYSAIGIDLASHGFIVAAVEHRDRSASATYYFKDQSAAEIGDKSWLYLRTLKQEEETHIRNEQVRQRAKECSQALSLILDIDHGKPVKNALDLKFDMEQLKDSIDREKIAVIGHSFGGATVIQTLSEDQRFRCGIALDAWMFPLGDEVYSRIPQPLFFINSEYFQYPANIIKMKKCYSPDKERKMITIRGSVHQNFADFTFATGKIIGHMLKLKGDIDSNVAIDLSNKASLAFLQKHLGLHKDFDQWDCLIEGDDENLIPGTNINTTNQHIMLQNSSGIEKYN

| Structure (SMILES) | inhibition |
| --- | --- |
| N#CC1=C(N)N(c2ccc(F)cc2)C(=O)C1 | -0.02% (inactive) |
| Cc1cccc(C(=O)O)c1[N+](=O)[O-] | 1.3% (inactive) |
| CC(C)c1ccc(Nc2nnc(SCC(=O)c3nnc(-c4ccccc4)o3)s2)cc1 | 30.8% (active) |
| O=C(N=C1SC2CS(=O)(=O)CC2N1c1ccccc1)c1ccccc1 (stereo not drawn) | -2.21% (inactive) |
| Cc1ccc(C)c(NC(=S)NNC(=S)Nc2ccc(C(C)C)cc2)c1 | 22.5% (inactive) |
| C=CCN(Cc1nc(-c2cc(OC)c3c(c2)OCO3)oc1C)C1CCS(=O)(=O)C1 (stereo not drawn) | 30.4% (active) |
| Cc1ccc(CNC(=O)CSc2nnc3c(n2)[nH]c2ccc(F)cc23)cc1 | 3.4% (inactive) |
| O=c1oc2ccc(C#CC3(O)CCCCC3)cc2cc1-n1cc(-c2ccsc2)nn1 | -0.61% (inactive) |
| COC(=O)c1ccc(C(NC(=O)OCc2ccccc2)/C(C)=C/[C@@H](C)C(=O)NCc2ccc(OC)c(OC)c2)cc1 (stereo partly drawn) | 40.4% (active) |
| COc1ccc(NC(=O)C(NC(C)=O)C(=O)NCc2ccccc2Cl)cc1 (stereo not drawn) | -2.3% (inactive) |
| CC1Cc2ccccc2N1S(=O)(=O)c1cccc(C(=O)OCC(=O)N2CCOCC2)c1 (stereo not drawn) | 8.16% (inactive) |
| O=C(CCc1nnc2ccc(NCc3ccco3)nn12)Nc1cc(F)ccc1F | 32.9% (active) |
| CC(=O)Nc1cccc(Nc2nc(-c3cccs3)nc3ccccc23)c1 | -12.8% (inactive) |
| CN(C(=O)COC(=O)Cc1ccccc1[N+](=O)[O-])C1CCS(=O)(=O)C1 (stereo not drawn) | -1.36% (inactive) |
| CSC1=NC2(C)CCCCC2C12C=CC(=O)C=C2 (stereo not drawn) | 5.48% (inactive) |
| Cc1ccn2c(=O)nc(SCC(=O)NCc3ccc(F)cc3)nc2c1 | 26.8% (active) |
| Cc1ccc(N(C(=O)CNC(=O)c2ccco2)C(C(=O)NC2CCCC2)c2ccncc2)cc1 (stereo not drawn) | 3.58% (inactive) |
| CC(C)Oc1c(Br)cc(Br)cc1/C=N/NC(N)=S | 1.45% (inactive) |
| CCOC(=O)c1c(N=CN(C)C)c(C#N)c2n1CCCC2 | -0.32% (inactive) |
| CCCCN1C(=O)/C(=C2/Sc3ccc(Cl)cc3N2CC)SC1=S | 3.72% (inactive) |
| NS(=O)(=O)c1ccc(CNC(=O)c2cccc(Oc3ccccc3)c2)cc1 | 4.17% (inactive) |
| Cc1cccc(-c2nc(Nc3ccc(O)cc3)c3ccccc3n2)c1 | 26.7% (active) |
| O=S(=O)(c1ccc(Cl)cc1)c1nc(-c2ccco2)oc1N1CCCCC1 | -3.3% (inactive) |
| CCc1nnc(NC(=O)C2CC(=O)N(c3ccc4c(c3)OCCO4)C2)s1 (stereo not drawn) | 2.68% (inactive) |

| Structure (SMILES) | inhibition |
| --- | --- |
| CCc1cccc(C)c1NC(=O)COC(=O)CC1CCCC1 | 31.2% (active) |
| CC1=NNC(=O)C1CCC(=O)N/N=C(\C)c1ccc(Cl)cc1 (stereo not drawn) | 3.21% (inactive) |
| COc1ccc(-n2cc(-c3ccccc3)c3c(=S)nc[nH]c32)cc1 | 16.5% (inactive) |
| COc1cccc(CNc2nc(C(F)(F)F)nc3ccccc23)c1 | 2.55% (inactive) |
| CCN1CCN(C(=O)C2CCN(S(=O)(=O)c3cc(Cl)ccc3Cl)CC2)CC1 | 3.87% (inactive) |
| COC(=O)CN1C(=O)[C@H]2[C@@H](/C=C/c3ccccc3)N3C(=O)CN(Cc4ccccc4)C(=O)[C@@]3(Cc3ccccc3)[C@H]2C1=O | 3.66% (inactive) |
| CCC(C)Cn1c(O)cc2nn(-c3nc4ccccc4s3)c(=O)c-2c1C (stereo not drawn) | 49.8% (active) |
| CCOC(=O)C1CCN(Cc2coc3ccc(Cl)cc3c2=O)CC1 | -3.13% (inactive) |
| CCOc1ccc(S(=O)(=O)NCCC(=O)NCC2CCCO2)cc1 (stereo not drawn) | -0.87% (inactive) |
| COc1ccc(NCc2nnc(SCc3ccccc3)n2-c2ccc(OC)cc2)cc1 | 2.01% (inactive) |
| CSc1ccc(S(=O)(=O)Nc2cccc(F)c2)cc1 | 32.8% (active) |
| NS(=O)(=O)c1cccc(NC(=O)CSc2nc3ccccc3n2-c2ccccc2)c1 | 33.2% (active) |
| CCOc1ccc(OCC)c(-c2c(=O)n(OCc3ccc(Cl)cc3)c3ccccc3[n+]2[O-])c1 | 5.98% (inactive) |
| Cn1c(NC(=O)c2ccco2)c(-c2ccccc2Cl)c(=O)c2ccccc21 | 1.1% (inactive) |
| CCCCc1nc(NCCN)c(C#N)c2c1CSC(C)(C)C2 | 4.91% (inactive) |
| Cn1c(CCC(=O)OCC(=O)NCc2ccccc2Cl)nc(=O)c2ccccc21 | 1.56% (inactive) |
| Cc1ccc(S(=O)(=O)NC2CCCCCC2)cc1 | 9.54% (inactive) |
| O=C(CN1C(=O)/C(=C\c2ccccc2F)SC1=S)Nc1nc2ccccc2s1 | 7.09% (inactive) |
| Cc1cc(-c2csc(N)n2)c(C)n1Cc1ccccc1 | 12.4% (inactive) |
| COCCNC(=O)Nc1ccc2nc(-c3ccco3)c(-c3ccco3)nc2c1 | 75.6% (active) |
| COc1ccccc1C(=O)N(Cc1ccc(C)o1)C1CCS(=O)(=O)C1 (stereo not drawn) | 0.97% (inactive) |
| O=C(CCN1CCN(c2ccccc2)CC1)NNC(=S)Nc1ccccc1 | 3.64% (inactive) |
| COC(=O)c1cc(S(=O)(=O)N2CCN(c3cc(C)ccc3C)CC2)c[nH]1 | -4.07% (inactive) |
| COc1ccccc1OCc1nnc(SCC(N)=O)n1-c1ccccc1 | -7.86% (inactive) |

| Structure (SMILES) | inhibition |
| --- | --- |
| O=C(N/N=C\c1cc(Br)c(Br)o1)C1COc2ccccc2O1 (stereo not drawn) | -1.47% (inactive) |
| Cn1c(=O)c2c(nc(N3CCCCCC3)n2CC(O)COc2ccc(Cl)cc2)n(C)c1=O (stereo not drawn) | 4.56% (inactive) |
| Cc1ccc(-n2c(C)cc(/C=N\NC(=O)CC(=O)NC(C)C)c2C)cc1 | 1.94% (inactive) |
| CCOc1ccc(C(C(=O)NCCOC)N(CCOC)C(=O)CCC(=O)Nc2ccccn2)cc1 (stereo not drawn) | 5.87% (inactive) |
| COc1ccc(CCOC(=O)CNC(=O)c2ccc(Cl)cc2Cl)cc1 | -0.13% (inactive) |
| COc1cc2ccccc2cc1C(=O)Nc1ccc(N2CCOCC2)cc1 | 11.2% (inactive) |
| C/C=C(/C)C(=O)O[C@@H]1c2cc3c(c4c2[C@@]2(CO4)C(=O)C(OC)=C(OC)C=C2C[C@@H](C)[C@H]1C)OCO3 | -0.41% (inactive) |
| CCOC(=O)c1c(C)oc2cc(Br)c(OCC(N)=O)cc12 | -0.28% (inactive) |
| CCCCC(=O)Nc1ccc2c(c1)C(=O)NC2=O | 34.6% (active) |
| CCN1C(=O)/C(=C2/Sc3ccccc3N2CCCS(=O)(=O)O)SC1=S | 28.1% (active) |
| COCCOC(=O)c1sc(=S)n(CCOC)c1N | 27.2% (active) |
| Cc1ccsc1C(=O)OCC(=O)Nc1cccc(F)c1 | 31.5% (active) |
| COc1ccc(S(=O)(=O)N2CCN(C)CC2)c(C)c1 | -1.79% (inactive) |
| O=C(COC(=O)Cc1ccc(Br)cc1)Nc1c(F)c(F)c(F)c(F)c1F | 32.9% (active) |
| COc1cccc(CNC(=O)c2nnn(CC(=O)Nc3cc(Cl)ccc3C)c2N)c1 | -8.08% (inactive) |
| C=CCn1c(N)cc(=O)nc1SCC(=O)Nc1cccc2ccccc12 | 0.51% (inactive) |
| Cc1c(C(=O)OCC(=O)N(CCC#N)c2ccccc2)oc2c1ccc1ccccc12 | -0.27% (inactive) |
| CCOC(=O)NNc1cc(C(F)(F)F)ccn1 | 3.11% (inactive) |
| COc1cccc(NC(=O)NCCN2CCCCC2)c1 | 3.86% (inactive) |
| CCn1c(Cc2cccs2)nnc1SCC(=O)c1ccc(C)cc1 | 9.49% (inactive) |
| COC(=O)CCCC1=CC2=CC(=O)C(C)(OC(=O)c3cccs3)C(=O)C2=CN1c1cccc(C#N)c1 (stereo not drawn) | 7.86% (inactive) |
| COc1cccc(/C=N/NC(=O)c2[nH]nc3c2CCc2ccccc2-3)c1O | 43.7% (active) |
| CC(C)Oc1ccccc1C(=O)NC(CO)C(=O)O (stereo not drawn) | 2.51% (inactive) |
| C=CCN(N=Nc1cccc([N+](=O)[O-])c1)c1cccc([N+](=O)[O-])c1 | 9.93% (inactive) |

| Structure (SMILES) | inhibition |
| --- | --- |
| Cc1cccc(C(=O)Nc2ccc(C(=O)/C=C/c3cccs3)cc2)c1 | -9.49% (inactive) |
| CNC(=S)N/N=C/c1cn(Cc2ccc(C)cc2)c2ccccc12 | 18.1% (inactive) |
| CCOc1ccc(N/C(N)=N/c2nc(C)c(C)c(=O)[nH]2)cc1 | 5.08% (inactive) |
| Oc1c(Br)cc(/C=N/NC(=S)NCC2CCCO2)cc1Br (stereo not drawn) | 35.5% (active) |
| CC(Cc1cccs1)N(Cc1ccc(Cl)cc1)C(=O)c1ccncc1 (stereo not drawn) | 6.35% (inactive) |
| Cc1ccc2cc(/C=N/Nc3ccc(C(=O)O)cc3)c(Cl)nc2c1 | 34% (active) |
| O=C1CSc2ccc(C(=O)NCc3ccccn3)cc2N1 | 0.84% (inactive) |
| Cc1cc(C)cc(N(CC(=O)NC2CCCC2)C(=O)CCC(=O)Nc2nccs2)c1 | 1.33% (inactive) |
| Cc1ccc(C2(C(F)(F)F)N=C3Sc4cc(C)cc(C)c4N3C(=O)N2)cc1 (stereo not drawn) | 2.43% (inactive) |
| O=C(COC(=O)c1ccccc1Br)Nc1nnc(-c2ccccc2)o1 | 4.87% (inactive) |
| Cn1nc(C(C)(C)C)c([N+](=O)[O-])c1C(N)=O | -0.25% (inactive) |
| COc1ccc(C(=O)Nc2cc(C)c(NC(=O)c3ccccc3OC)cn2)cc1 | 2.94% (inactive) |
| O=c1cc(CN2CCN(S(=O)(=O)/C=C/c3ccccc3)CC2)c2ccc(O)cc2o1 | 2.78% (inactive) |
| O=C(NC(=S)Nc1cccc2c(O)cccc12)c1cccc(Br)c1 | 8.85% (inactive) |
| N#CC1=C(N)Oc2c(ccc3cccnc23)C1c1ccncc1 (stereo not drawn) | 11.9% (inactive) |
| CCOC(=O)c1sc(NC(=O)C2CSC3(C)CCC(=O)N23)nc1C (stereo not drawn) | 0.96% (inactive) |
| Cc1cc(C)cc(NS(=O)(=O)c2ccc(F)cc2)c1 | 5.58% (inactive) |
| O=C1c2ccccc2NC(c2ccc(-c3cccc(Cl)c3)o2)N1O (stereo not drawn) | 7.56% (inactive) |
| CC(=O)Nc1cccc(C(=O)OCC(=O)Nc2nnc(-c3ccccc3)o2)c1 | 5.98% (inactive) |
| COc1ccc(-c2cc(=O)oc3cc(OCC(=O)N(C)C4CCS(=O)(=O)C4)ccc23)cc1 (stereo not drawn) | 2.24% (inactive) |
| C=CCn1c(=S)[nH]c2scc(-c3ccco3)c2c1=O | 42.6% (active) |
